# Hits are enriched below; roughly 19% of the tested compounds scored in any of these assays.
# TDP1 cell CPT: DT40-hTDP1 cell growth loss with CPT; actives 12% (n = 420,000); AID 686979; Potency, µM (titrated, usually from 46.2 µM), inactives show at the highest dose activity change, negative = growth inhibition, actives largely listed as inhibitors; chicken DT40 Tdp1-/-;hTDP1 cells + 20 nM CPT, ATP luminescence, 48 h; also: potency is read from the fitted curve at half-maximal effect; % is scaled to controls: 0 for no effect and ±100 for the full control effect; nearly all actives have a fitted effect of over 55% in size
#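 Chicken DT40 Tdp1-/- cells stably complemented with human TDP1 were seeded at 400 cells/well in medium containing 20 nM camptothecin, exposed to pin-transferred compounds, and grown at 37 °C for at least 48 hr. Viability was read as ATP luminescence.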
# TDP1 cell noCPT: qHTS for Inhibitors of human tyrosyl-DNA phosphodiesterase 1 (TDP1): qHTS in cells in absence of CPT; Potency, µM (top dose mostly 46.2 µM), without a hit: at the highest dose activity change, negative = growth inhibition, hits mostly inhibitors; DT40 Tdp1-/- hTDP1 cells, no CPT, ATP luminescence, 48 h; actives 15% (n = 420,000); AID 686978, 2013; also: potency is read from the fitted curve at half-maximal effect; % is scaled to controls: 0 for no effect and ±100 for the full control effect; nearly all actives have a fitted effect of over 55% in size
#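 Seeded 400 DT40-hTDP1 cells/well (vehicle DMSO, no 20 nM CPT); pinned compounds; ≥48 hr at 37 °C; CellTiter-Glo luminescence as viability measure.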
# HepG2 viability: HepG2 cytotoxicity, counter-screen for TGF-b inhibitors | HepG2 CAGA-GFP viability, ATP luminescence, 18 h | Potency, µM (top dose mostly 46.1 µM), inactives show at the highest dose activity change, negative = cytotoxicity, most hits filed as cytotoxic | actives 0.76% (n = 410,000); also: potency is read from the fitted curve at half-maximal effect
#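 HepG2 CAGA-GFP cells (1000/well, DMEM with 1% FBS) received compound, then TGF-beta at 500 pg/mL final, and were incubated 18 hours at 37 degrees C. Viability was read by CellTiter-Glo luminescence. Media-only wells were set as complete cell-killing and DMSO as no toxicity.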
# TGFb SMAD3 inh: TGF-b pathway inhibition | HepG2 CAGA-GFP TGF-b/SMAD3 reporter, GFP fluorescence, 18 h; TGF-beta stimulated, 500 pg/mL final | Potency, µM (titrated, usually from 46.1 µM), for the others: top-dose activity, negative = inhibition, most hits filed as inhibitors | actives 1.2% (n = 410,000); also: potency is read from the fitted curve at half-maximal effect; % is scaled to controls: 0 for no effect and ±100 for the full control effect; nearly all actives have a fitted effect of over 65% in size
#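 Using HEPG2 CAGA-GFP reporter cells at 1000 cells/well, we pinned test compounds, stimulated with recombinant TGF-beta (500 pg/mL final) and measured total well GFP after 18 h.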
# IL1B secr inh: inflammasome signaling inhibition, IL-1 beta readout. actives 4.7% (n = 360,000). activity change, % at 57.5 µM. THP-1 LPS/ATP IL-1B secretion, AlphaLISA, 16 h; active compounds read low. AID 743279; in the data active = activity change below about -50%; inconclusive = mostly about -30% to -49%; also: % is scaled to controls: 0 for no effect and ±100 for the full control effect
#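 THP-1 cells pretreated 1 hr with compounds (up to 57.5 uM final), then stimulated with LPS (250 ng/mL final) plus ATP (1.25 mM final); secreted IL-1B measured by AlphaLISA after 16 hr, decreased signal indicating inhibition.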
# ASM inhibitor: inhibitors of human secretory acid sphingomyelinase; Potency, µM (top dose mostly 57.5 µM), for the others: top-dose activity change, negative = inhibition, actives largely listed as inhibitors; P17405; placental ASM, HMU-PC fluorogenic substrate, 60 min; actives 0.006% (n = 340,000); also: potency is read from the fitted curve at half-maximal effect
# Target sequence (P17405 47-631 limits assumed): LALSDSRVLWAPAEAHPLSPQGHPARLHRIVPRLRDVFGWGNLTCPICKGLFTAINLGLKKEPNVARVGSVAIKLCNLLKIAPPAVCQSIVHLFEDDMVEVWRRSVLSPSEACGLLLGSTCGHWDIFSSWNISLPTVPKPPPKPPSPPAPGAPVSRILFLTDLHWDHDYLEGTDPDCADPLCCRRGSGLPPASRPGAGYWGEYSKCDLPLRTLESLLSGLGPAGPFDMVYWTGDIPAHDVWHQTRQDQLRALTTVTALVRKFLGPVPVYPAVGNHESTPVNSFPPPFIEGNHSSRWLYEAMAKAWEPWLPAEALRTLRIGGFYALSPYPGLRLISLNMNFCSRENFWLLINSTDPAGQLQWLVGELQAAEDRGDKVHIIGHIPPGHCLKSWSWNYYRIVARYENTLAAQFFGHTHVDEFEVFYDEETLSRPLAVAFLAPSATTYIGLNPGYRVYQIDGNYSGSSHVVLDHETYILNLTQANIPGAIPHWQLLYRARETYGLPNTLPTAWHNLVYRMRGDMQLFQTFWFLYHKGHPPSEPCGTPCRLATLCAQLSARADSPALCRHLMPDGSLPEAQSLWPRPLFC
#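 Steps: dispense placental human ASM, pin compound, wait 10 min at room temperature, add HMU-PC0 substrate at 9 uM final, incubate 60 min at 37 °C, add stop solution raising pH to 10, read fluorescence.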
# Active calls of the source: *; i = inactive; u = inconclusive; x = no result given. Unless noted, calls follow the shape of the dose curve; as a rule, active = well fitted curve in the direction sought with a large enough effect; inconclusive = small, poorly fitted or top-dose-only effect, or another doubt; inactive = no such curve, though single readings can be large; an effect the other way counts as inactive or inconclusive.
SMILES,TDP1 cell CPT,TDP1 cell noCPT,HepG2 viability,TGFb SMAD3 inh,IL1B secr inh,ASM inhibitor
Cc1[nH]n(-c2nc(-c3ccc(Cl)cc3)cs2)c(=O)c1N=Nc1ccc(O)cc1,2.6µM*,5.8µM*,2%,6%,-51*,u
CCc1ccc(Nc2sc(C(=O)c3ccc(F)cc3)c(N)c2S(=O)(=O)c2ccccc2)cc1,u,u,-26%,-27%,x,x
Cc1cc(C)c(S(=O)(=O)NCc2csc(C)n2)c(C)c1,-19%,2%,12%,6%,10,2%
CCN1CCN(c2cc(C)c3cc(NC(=S)NCCN(C)C)ccc3n2)CC1,u,21µM*,-16%,0%,-52*,138%
CC(C)CNc1nc(NC(C)(C)C)nc(Oc2ccc(=O)n(-c3ccccc3)n2)n1,u,u,-26%,u,x,x
C[C@@H](CO)NC(=O)c1[nH]cnc1C(=O)Nc1ccc(CNC(=O)OC(C)(C)C)cc1,23µM*,12µM*,-1%,7%,-4,x
Cc1cc2nc(-c3ccc[nH]c3=O)[nH]c2cc1C,7.3µM*,10µM*,0.89µM*,u,-14,i
COCCCNC(=O)/C(C#N)=C/c1c(N2CCN(c3ccc(OC)cc3)CC2)nc2c(C)cccn2c1=O,23µM*,15µM*,-32%,-1%,-23,227%
CC(C(=O)N1CCCC1)N(c1ccc(Cl)cc1)S(C)(=O)=O (stereo not drawn),-9%,-3%,-30%,u,u,x
Cc1ccccc1CN1C(=O)c2ccccc2Sc2ccc(C(=O)N3CCCC3)cc21,21µM*,16µM*,-16%,u,x,x
Cc1[nH]c(C(=O)N/N=C/c2ccc(C(=O)O)cc2)c(C)c1C(=O)N/N=C/c1ccc(C(=O)O)cc1,-22%,-20%,3%,5%,-12,5%
COc1cc(OC)c(NS(=O)(=O)c2c(C)nc3sc(C)cn3c2=O)cc1Cl,u,15µM*,-11%,-20%,x,x
COc1cc(C(CCN2CCCCC2)c2c(OC)cc(OC)c3c(-c4ccccc4)cc(=O)oc23)cc(OC)c1OC (stereo not drawn),18µM*,u,-80%,u,u,-5%
O=C(CSc1ccccc1Cl)c1ccco1,21µM*,8.2µM*,-25%,u,-13,0%
CCOC(=O)[C@@H]1[C@H]2COc3ccc(Br)cc3[C@H]2N2C(=O)N(c3cccc(F)c3)C(=O)[C@]12C,u,u,3%,-1%,-16,0%
COc1cc(NC(=O)CCn2c(=S)[nH]c3ccccc3c2=O)cc(OC)c1OC,-3%,-9%,-12%,-13%,-10,x
CC(=O)Nc1ccc(NC(=O)C(C)OC(=O)c2cc(S(=O)(=O)N(C)C)ccc2N2CCCC2)cc1 (stereo not drawn),u,u,-7%,0%,-2,2%
C/C(Cn1nnc([N+](=O)[O-])n1)=N\NC(=O)c1ccccc1Cl,23µM*,u,-37%,u,63,-1%
COc1cccc(NC(=O)C(=O)NCC(c2ccc3c(c2)OCO3)N2CCOCC2)c1 (stereo not drawn),u,16µM*,-47%,-12%,x,x
C/C=C/C1=CC(=O)C[C@H](c2ccc(Cl)cc2)C1,u,u,-12%,-3%,-82*,-5%
Cc1c(C(=O)c2ccc(N(C)C)cc2)c2ccccn2c1CCC#N,-28%,u,-14%,-10%,-73*,-5%
CC(/C=N/NC(=O)c1cnccn1)=C\c1ccco1,5%,u,-48%,0%,x,-4%
Cc1csc(N(C(=O)Cc2ccccc2F)c2ccccc2)n1,u,23µM*,3%,24%,-4,2%
CCCN1C(=O)S/C(=C\c2ccc(N3CCOCC3)o2)C1=O,u,21µM*,-154%,-3%,-98*,-8%
COc1ccc(CCNC(=O)C(CC(C)C)N2Cc3ccccc3C2=O)c(OC)c1OC (stereo not drawn),u,u,-18%,4%,x,x
SMILES,TDP1 cell CPT,TDP1 cell noCPT,HepG2 viability,TGFb SMAD3 inh,IL1B secr inh,ASM inhibitor
CCN(CC)CCCNC(=O)Cn1nc(N2CCN(c3ccccc3OC)CC2)ccc1=O,-28%,u,-4%,9%,x,x
CCC(=O)Nc1ccc(C)cc1-c1nc2ccccc2n(CC(=O)c2ccc(C)cc2)c1=O,u,-19%,-2%,-3%,x,x
Cc1cc(NS(=O)(=O)c2ccc3nc(-c4ccccc4)[nH]c3c2)ccc1Br,u,15µM*,-98%,u,x,x
CCN(C[C@H]1N[C@@](Cc2ccccc2)(C(=O)OC)[C@H]2C(=O)N(C)C(=O)[C@@H]12)C(=O)Nc1ccc(C(F)(F)F)cc1,16µM*,u,0%,-22%,-1,-4%
O=C(CN1CCc2cc3c(cc2C1)OCCCO3)Nc1ccc(S(=O)(=O)N2CCCC2)cc1,u,u,1%,-6%,22,-7%
COc1ccc(-n2c(SCC(=O)Nc3ccc(C)cc3)nc(O)c(Cc3ccccc3)c2=O)cc1,10%,9%,-2%,-4%,i,-6%
CC1(C)C(=O)Nc2ccccc2N1C(=O)COC(=O)c1ccc(NC(N)=O)cc1,u,u,10%,17%,-9,1%
Cn1c(Cc2ccccc2)[n+](C)c2ccccc21,u,15µM*,-13%,-20%,37,1%
COc1cc(NC(=O)Cn2cnc3c2c(=O)n(C)c(=O)n3C)c(OC)cc1Cl,-19%,-14%,-4%,-11%,x,x
COc1ccc(C(=Cc2ccccc2)C(=O)O)cc1,10%,-12%,2%,2%,9,4%
COc1cccc(CNC(=O)c2ccc(-n3c(C)cc4c3CCC(C)C4)cc2)c1 (stereo not drawn),u,u,-44%,-11%,x,x
COc1ccc(C(=O)OCC(=O)Nc2cc(C)on2)c(OC)c1OC,3%,-6%,-9%,3%,13,-2%
COc1cc2ccccc2cc1C(=O)Nc1ccccc1N1CCN(S(C)(=O)=O)CC1,21µM*,21µM*,1%,-1%,-15,-6%
CC(=O)N1CCN(C(=O)c2cc3c(s2)CCC(C)C3)CC1 (stereo not drawn),-23%,-24%,-1%,u,-2,1%
C#CCOCCOCCOCCNc1nc(N2CCN(C(=O)[C@H](CCC(=O)O)n3cc(C(N)Cc4ccc(O)cc4)nn3)CC2)nc(N2CCN(C(=O)[C@H](CCC(=O)O)n3cc(C(N)Cc4ccc(O)cc4)nn3)CC2)n1 (stereo partly drawn),-12%,-13%,1%,3%,2,2%
COc1cc(CNCc2ccc(C(=O)O)cc2)ccc1OCc1ccc(F)cc1,-14%,7%,1%,0%,-4,3%
COCCn1c(=S)[nH]c2cc(C(=O)N3CCN(Cc4ccc5c(c4)OCO5)CC3)ccc2c1=O,u,18µM*,-34%,16%,-18,8%
O=C(CN1C(=O)c2cccc([N+](=O)[O-])c2C1=O)NNC(=O)c1ccc(F)cc1,0%,2%,4%,-12%,6,1%

# From PubChem BioAssay
